High-throughput results (PubChem)
NSD2 HMT inh – blocks human histone methyltransferase NSD2. O96028. NSD2 peptide methylation, AlphaScreen, 120 min. inhibition, % at 12.5 µM. 0.54% of 310,000 active. AID 743445; in the data active = inhibition above about 50%
Shn3 inh set2 – Schnurri-3 reporter inhibition in Clone20 osteoblasts. Clone20 osteoblast Shn3 3'UTR firefly luciferase, 24 h. 0.52% of 360,000 active. inhibition, % at 12.5 µM;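 active = mean inhibition of at least 75% with every replicate also reaching 75%; inconclusive = mean inhibition at least 75% but some replicate below; inactive = mean inhibition below 75%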;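 note: 0% = median of neutral control wells and 100% = pilot-screen positive control compound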
Env fusion inh – blocks HIV Env-driven cell-cell fusion | inhibition, % at 12.3 µM | 1.1% of 360,000 active | AID 651610 | HeLa-JRFL Env/CEM21 cell fusion, luciferase;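 active = mean replicate inhibition score of at least 50 and every replicate individually at or above 50; inconclusive = only one of the two criteria met; inactive = mean below 50 and not all replicates reaching 50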;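 note: 0% = plate neutral controls and 100% = maraviroc near 300 nM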
N-glyco inh – N-linked glycosylation inhibition. 0.23% of 360,000 active. reporter increase, % at 12.5 µM. D54 ERlucT glycosylation luciferase reporter, 24 h; percent of 100 nM tunicamycin response;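 active = mean luciferase reporter signal, scaled so untreated is 0 and the glycosylation-blocking control 100, at or above a set limit in every replicate; inconclusive = mean reaches the limit but not every replicate does; inactive = mean below the limit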;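 note: luciferase carries N-glycosylation sites so blocking glycosylation raises the light; 0% = median of neutral control wells and 100% = median of 100 nM tunicamycin wells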
PAX8 inh HTS – lowers PAX8-driven luciferase in RMG-I cells. RMG-I TPO-luciferase reporter, SteadyGlo, 24 h. AID 652154. 1.2% of 360,000 active. inhibition, % at 12.6 µM;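 active = mean replicate inhibition at least 60% with every replicate also reaching 60%; inconclusive = only one of the two criteria is met; inactive = mean below 60% and not all replicates reaching 60%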;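 note: luciferase light reporting Pax8 driven TPO promoter activity; plate controls were median of neutral control wells for no effect and mitoxantrone controls for full effect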
EBV LMP1 NFkB – reduces LMP1-driven NF-kappaB luciferase signal; LMP1-induced NF-kappaB luciferase reporter cells, luminescence; inhibition, % at 12.5 µM; 0.69% of 350,000 active; in the data active = inhibition above about 41%; inconclusive = no clear call, values can overlap the other calls;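 note: 0% = neutral control wells and 100% = reference inhibitor control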
Active calls of the source: *; [ ] = dose if it differs, or a comment. In the library only some 2.8% were active in any assay of this set; here they are far more common.

Results for CC1CN(Cc2c(O)ccc3c(=O)c(-c4ccccc4)coc23)CC(C)O1 (stereo not drawn) ?
NSD2 HMT inh: -4; Shn3 inh set2: 14; Env fusion inh: -11; N-glyco inh: -2; PAX8 inh HTS: 5; EBV LMP1 NFkB: 2

Results for CCCCn1c(C(C)NC(=O)CCC)nc2ccccc21 (stereo not drawn) ?
Shn3 inh set2: 0; Env fusion inh: -69; N-glyco inh: -1; PAX8 inh HTS: 11; EBV LMP1 NFkB: 5

How did COc1ccc(CN(C)C[C@H]2OCCCC[C@H](C)Oc3ccc(NC(=O)CCCN(C)C)cc3C(=O)N([C@@H](C)CO)C[C@@H]2C)cc1 do in these assays?
Env fusion inh: 29[16.7 µM]; PAX8 inh HTS: -20

How did C[C@H](CO)N1C[C@H](C)[C@H](CN(C)C(=O)Nc2ccccc2)Oc2ccc(NC(=O)Nc3ccc(F)cc3)cc2C1=O do in these assays?
Env fusion inh: -1[16.7 µM]

Results for O=C(c1ccc(C(=O)N2CCOCC2)s1)N1CCOCC1 ?
NSD2 HMT inh: 25; Shn3 inh set2: -5; Env fusion inh: 23; N-glyco inh: -1; PAX8 inh HTS: -12; EBV LMP1 NFkB: -4

What do the screens show for `COc1ccccc1C(=O)N1C[C@H]2[C@@H](c3ccccc31)[C@H](CO)N2C(=O)C1CCCCC1`?
PAX8 inh HTS: -2

How did C[C@H]1CN([C@@H](C)CO)C(=O)c2cc(-c3cccc(C#N)c3)cnc2O[C@@H]1CN(C)C(=O)c1cnccn1 do in these assays?
Env fusion inh: -15[16.7 µM]; PAX8 inh HTS: -14

Results for COCCCn1c(C(=O)Nc2ccc3c(c2)OCO3)cc2c(=O)n3cccc(C)c3nc21 ?
NSD2 HMT inh: 1; Shn3 inh set2: -12; Env fusion inh: 64*; N-glyco inh: -17; PAX8 inh HTS: 2; EBV LMP1 NFkB: 27

What do the screens show for `COc1ccc(S(=O)(=O)Nc2ccc3c(c2)CC(=O)N([C@H](C)CO)C[C@@H](C)[C@H](CN(C)C(=O)Nc2cccc4ccccc24)O3)cc1`?
Env fusion inh: 14[16.7 µM]; PAX8 inh HTS: -15

What do the screens show for `C#CCN(C[C@@H]1[C@@H](OC(=O)NCc2ccco2)[C@@H](OC(=O)NCc2ccco2)Cn2c(=O)n(CCCCCC)c(=O)n21)S(=O)(=O)c1ccc(C)cc1`?
Shn3 inh set2: 27; Env fusion inh: 24; N-glyco inh: 0; PAX8 inh HTS: 34; EBV LMP1 NFkB: -30

What do the screens show for `COCC(=O)Nc1ccc2c(c1)[C@H]1C[C@@H](CC(=O)N[C@H](C)c3ccccc3)O[C@H](CO)[C@H]1O2`?
Env fusion inh: -38[16.7 µM]; PAX8 inh HTS: 3

How did COc1cccc(S(=O)(=O)N(C)C[C@H]2Oc3cc(C4=CCCC4)ccc3S(=O)(=O)N([C@@H](C)CO)C[C@H]2C)c1 do in these assays?
Env fusion inh: 110*[16.7 µM]; PAX8 inh HTS: 10

How did C[C@@H]1CN([C@H](C)CO)C(=O)c2cc(C#CCc3ccccc3)cnc2O[C@@H]1CN(C)Cc1cccnc1 do in these assays?
Env fusion inh: -6[16.7 µM]

Results for Cc1nc(NC(=O)CSc2nnc3ncccn23)sc1C ?
NSD2 HMT inh: 1

What do the screens show for `O=[N+]([O-])c1ccc(/C=N/n2cnc3ccccc32)s1`?
NSD2 HMT inh: 0; Shn3 inh set2: 90*; Env fusion inh: -2; N-glyco inh: -20; PAX8 inh HTS: 51; EBV LMP1 NFkB: 37

Results for Cc1c(NC(=O)C(C)OC(=O)c2c3c(nc4ccccc24)CCC3)c(=O)n(-c2ccccc2)n1C (stereo not drawn) ?
NSD2 HMT inh: 3; Shn3 inh set2: 8; N-glyco inh: -1; PAX8 inh HTS: 73*; EBV LMP1 NFkB: 3

What do the screens show for `C[C@H]1CCCCO[C@@H](CN(C)C(=O)Nc2ccccc2)[C@@H](C)CN([C@@H](C)CO)C(=O)c2cc(NC(=O)Nc3ccc(C(F)(F)F)cc3)ccc2O1`?
PAX8 inh HTS: 17

Results for Cc1cc(C)c(C)c(S(=O)(=O)NCc2ccncc2)c1C ?
NSD2 HMT inh: -2; Shn3 inh set2: 77; Env fusion inh: 57*; N-glyco inh: 0; PAX8 inh HTS: 23; EBV LMP1 NFkB: 14

Results for C[C@H]1CCCCO[C@@H](CN(C)Cc2ccc(C(F)(F)F)cc2)[C@@H](C)CN([C@@H](C)CO)C(=O)c2cc(NC(=O)Nc3ccc4c(c3)OCO4)ccc2O1 ?
Env fusion inh: 86*[16.7 µM]; PAX8 inh HTS: 80*

What do the screens show for `C[C@@H]1CCCCO[C@H](CN(C)Cc2ccc3c(c2)OCO3)[C@@H](C)CN([C@@H](C)CO)C(=O)c2cc(NC(=O)Nc3ccc(C(F)(F)F)cc3)ccc2O1`?
Env fusion inh: inconclusive; PAX8 inh HTS: 101*

Results for N[C@H]1C(O)O[C@H](CO)[C@@H](O)[C@@H]1O (stereo partly drawn) ?
Shn3 inh set2: -3; Env fusion inh: 8; N-glyco inh: 0; PAX8 inh HTS: -14; EBV LMP1 NFkB: -12

How did COc1ccc2c3c(n(C)c2c1)[C@H](CO)N(C(=O)Nc1ccc(F)cc1)CC31CN(S(=O)(=O)c2cccc(C)c2)C1 do in these assays?
Env fusion inh: -17[16.7 µM]

How did O=S(=O)(c1ccc(F)cc1)N1C[C@@H]2[C@H](c3ccccc31)[C@H](CO)N2Cc1ccccc1Cl do in these assays?
PAX8 inh HTS: 2

What do the screens show for `CC1CCN(CCc2nc3cc(NS(=O)(=O)c4ccccc4)ccc3n2C)CC1`?
NSD2 HMT inh: -1; Shn3 inh set2: -14; Env fusion inh: 14; N-glyco inh: -11; PAX8 inh HTS: 93*; EBV LMP1 NFkB: -1

What do the screens show for `COC(=O)[C@@H](CC(C)C)NS(=O)(=O)N(Cc1ccccc1)[C@@H](CC(C)C)C(=O)OC`?
Shn3 inh set2: 1; Env fusion inh: 55*; N-glyco inh: -7; PAX8 inh HTS: -20; EBV LMP1 NFkB: -11

Results for CCN(CC)CCNc1ccc(C)c2sc3ccc(O)cc3c(=O)c12 ?
Shn3 inh set2: 30; Env fusion inh: -39; N-glyco inh: 54*; PAX8 inh HTS: 40; EBV LMP1 NFkB: 38

What do the screens show for `COCc1cn(CC[C@@H]2CC[C@@H](NC(=O)Nc3ccc(Cl)cc3)[C@H](CO)O2)nn1`?
Env fusion inh: 1[16.7 µM]; PAX8 inh HTS: -4

Results for Cc1nc2ccc(C(=O)N3c4ccccc4N=C(c4ccc(C(F)(F)F)cc4)C3C(=O)NC(C)(C)C)cc2[nH]1 (stereo not drawn) ?
Env fusion inh: 89*; PAX8 inh HTS: -36

How did O=C(c1ccccc1)N1CCSc2sccc2C1=O do in these assays?
NSD2 HMT inh: 0; Shn3 inh set2: 27; Env fusion inh: 66*; N-glyco inh: -9; PAX8 inh HTS: 54; EBV LMP1 NFkB: 72*

Results for COc1ccc2c(c1)OC[C@H]1[C@H]2N2C(=O)c3cc(OC)c(OC)cc3NC(=O)[C@@]2(C)[C@H]1c1ccccc1 ?
Shn3 inh set2: 48; Env fusion inh: -31; N-glyco inh: 47*; PAX8 inh HTS: -24; EBV LMP1 NFkB: -25

Results for COc1ccc2c3c(n(C)c2c1)[C@@H](CO)N(C(=O)C1CC1)CC31CCN(C(=O)Nc2cccc(F)c2)CC1 ?
PAX8 inh HTS: 17
